Reference: PubChem BioAssay AID1026 (Columbia University Molecular Screening Center, 2008)

target: Bifunctional epoxide hydrolase 2 (Homo sapiens) (UniProt P34913); experiment: sEH inhibitor concentration-response potency, dose response, biochemical, human sEH, fluorescence, Infinite200 (AID 1026); conditions: recombinant human sEH, fluorogenic substrate, at 0.2 µM, stronger effect = higher value
Sequence (P34913 whole entry, looked up): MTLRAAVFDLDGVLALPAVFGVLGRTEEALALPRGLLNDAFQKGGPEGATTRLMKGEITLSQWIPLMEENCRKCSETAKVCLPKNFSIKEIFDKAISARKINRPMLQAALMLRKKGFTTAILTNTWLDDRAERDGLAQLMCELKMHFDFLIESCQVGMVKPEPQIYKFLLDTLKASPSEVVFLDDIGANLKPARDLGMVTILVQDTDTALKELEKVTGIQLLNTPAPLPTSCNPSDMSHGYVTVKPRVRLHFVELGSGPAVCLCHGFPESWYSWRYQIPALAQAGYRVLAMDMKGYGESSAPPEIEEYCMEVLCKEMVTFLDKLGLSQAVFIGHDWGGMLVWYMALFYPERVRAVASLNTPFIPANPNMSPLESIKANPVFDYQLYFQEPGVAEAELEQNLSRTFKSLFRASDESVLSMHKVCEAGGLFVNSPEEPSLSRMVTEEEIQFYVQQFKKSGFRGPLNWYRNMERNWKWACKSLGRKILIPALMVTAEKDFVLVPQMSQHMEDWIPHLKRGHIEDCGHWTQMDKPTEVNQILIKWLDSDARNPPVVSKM

inhibition, inactive:
Cc1ccccc1OCCCC(=O)Nc1ccc(Br)cc1 69.8%
O=C(NCCC1=CCCCC1)NC1CCCCC1 70.5%
NS(=O)(=O)c1ccc(CNC(=O)/C=C/c2c(Cl)cccc2Cl)cc1 51.6%
O=C(CSCc1ccc(Cl)cc1)N/N=C/c1ccc(Cl)cc1Cl 55.6%
Cc1ccccc1-c1nc(CN2CCC(C(=O)NCCC3=CCCCC3)CC2)c(C)o1 55.6%
CC1CCCCN1C(=O)NC12CC3CC(CC(C3)C1)C2 (centres undefined) 16.8%
Cc1ccc(-n2nnnc2SCC(=O)NCCC2=CCCCC2)c(C)c1 41.9%
C/C(=N\NC(=O)c1cccc(S(=O)(=O)Nc2ccccc2Cl)c1)c1ccc(-n2ccnc2)cc1 56%
COc1ccccc1NS(=O)(=O)c1cccc(C(=O)NN)c1 42.3%
O=C(Nc1ccc(N2CCOCC2)cc1)Nc1ccc(Cl)c(Cl)c1 40%
Cc1ccccc1C(=O)N1CCC(C(=O)Nc2ccc(S(=O)(=O)N(C)C(C)C)cc2)CC1 50.3%
CCCCCC(=O)Nc1ccc2oc(-c3ccncc3)nc2c1 31.2%
CCC(C)NC(=O)Nc1ccc2c(c1)N(C)C(=O)c1ccccc1S2 (centres undefined) 59.7%
O=C(Nc1ccc(Cl)cc1)N1CCC(c2nc(-c3ccccc3Cl)no2)CC1 62.8%
O=C(CCC1CCCCC1)NNC(=O)NC12CC3CC(CC(C3)C1)C2 59.2%
O=C(NCc1cccs1)C1CCC(CNS(=O)(=O)c2ccc(Br)s2)CC1 (centres undefined) 62.3%
Cc1ccccc1C(=O)N1CCN(c2ccc(NC(=O)CSc3ccc(Cl)cc3)cc2)CC1 60.1%
CCC(C)c1ccc(NC(=O)c2cccs2)cc1 (centres undefined) 68%
CCCCOc1cccc(/C=N/NC(=O)c2csc(C)c2C)c1 60.7%
O=C(Nc1ccc2c(c1)OCCO2)NC12CC3CC(CC(C3)C1)C2 72.8%
Cc1ccc(N(CC(=O)NC2CCCCC2)C(=O)c2ccc(C)s2)cc1 43.7%
O=C(NCc1ccc(N2CCCC2=O)cc1)NC1CCCCC1 47.5%
CCOC(=O)c1sc(NC(=O)c2ccc(C)s2)cc1C 59.1%
O=C(NCCC1=CCCCC1)C1CCCN(c2nc3ccccc3o2)C1 (centres undefined) 53.6%
CCN(CCCNC(=O)CCCCn1c(=O)[nH]c2ccccc2c1=O)c1ccccc1 38.1%
CCn1nc(CC(=O)Nc2ccc(-n3cnnn3)c(C)c2)c2ccccc2c1=O 48.9%
COc1ccc(NC(=O)N2CCC(c3nc(-c4cccs4)no3)CC2)cc1 62.9%
CCn1c(C(=O)N2CCC(C(=O)NCCCSC3CCCCC3)CC2)cc2sccc21 61.7%
O=C(NCc1ccccc1Cl)c1ccc(Cn2cc(C(F)(F)F)ccc2=O)cc1 52.6%
O=C(NCCC(c1ccccc1)c1ccccc1)c1ccc(Br)o1 72%
COc1ccc(CCN2C(=O)C3C4CC(C5C(C(=O)N/N=C\c6ccc(Cl)cc6)=NOC45)C3C2=O)cc1OC (centres undefined) 67.1%
O=C(Nc1cccc(F)c1)NC1CC2CCCC(C1)N2C1CC1 (centres undefined) 58.4%
CC1CCCN(S(=O)(=O)c2ccc(C(=O)Nc3nnc(-c4ccccc4Cl)o3)cc2)C1 (centres undefined) 58%
O=C(NCCc1ccccc1)NC1CCCCC1 44.6%
CC(C)(C)c1cnnn1-c1ccc(NC(=O)c2ccc3c(c2)OCO3)cc1 68.6%
CCOC(=O)CSc1nc2ccccc2c(=O)n1CC1CCC(C(=O)NCc2ccco2)CC1 (centres undefined) 45.6%
CC1CCCN(S(=O)(=O)c2ccc(NC(=O)c3cccc(-n4cnnn4)c3)cc2)C1 (centres undefined) 59%
O=C(NC1CCCCCCC1)C1CCN(c2nc3ccccc3o2)CC1 73.5%
COc1ccc(CNC(=O)C2CCC(CNS(=O)(=O)c3cccc4nsnc34)CC2)cc1 (centres undefined) 74.4%
